Source: publication PMC7862700, “An all-to-all approach to the identification of sequence-specific readers for epigenetic DNA modifications on cytosine”

Key:
Experiment in all cases: DAPPL (digital affinity profiling via proximity ligation, sequencing); 10 mM Tris-HCl pH 7.5, 50 mM NaCl, 1 mM DTT, 4% glycerol, room temperature, 30 min; GST-TFs on glutathione beads, 16-mer random dsDNA library, 0.1% formaldehyde crosslink after washing; high values mean tight binding
FEV = biological target: T1, FEV (Homo sapiens, UniProt Q99581 1-238); settings: protein: recombinant; tags: N-terminal GST; dsDNA, one strand shown
T1 sequence: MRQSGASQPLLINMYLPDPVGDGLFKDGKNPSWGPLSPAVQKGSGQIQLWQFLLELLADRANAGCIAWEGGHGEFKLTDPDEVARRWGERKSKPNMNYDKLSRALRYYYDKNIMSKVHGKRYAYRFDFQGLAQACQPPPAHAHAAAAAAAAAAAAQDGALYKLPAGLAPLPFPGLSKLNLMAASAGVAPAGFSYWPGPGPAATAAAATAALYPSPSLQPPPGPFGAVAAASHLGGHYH
Procedure, shortened: (§1)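 Sequencing on an Illumina NextSeq500 followed washing, crosslinking with 0.1% formaldehyde, proximity ligation (BsaI/T4 ligase, 1 h, 37 °C) and PCR amplification of pools that had been incubated for 30 min at room temperature with 200 nmole of a random double-stranded 16-mer DNA library in Tris/NaCl/DTT/glycerol buffer. Each pool held DNA-barcoded human transcription factors, expressed in yeast as GST fusions and captured on glutathione beads, plus a tag-only sample. Binding signal is a hexamer's read frequency for a factor divided by its frequency in the tag-only sample.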

ETV5 = ETV5 (Homo sapiens, UniProt P41161 1-510); settings: protein: recombinant; tags: N-terminal GST; dsDNA, one strand shown
Procedure, shortened: as §1

HSF1 = HSF1 (Homo sapiens, UniProt Q00613 1-529); settings: protein: recombinant; tags: N-terminal GST; chain copies: 3; dsDNA, one strand shown
Procedure, shortened: as §1

SPIC = biological target: T2, SPIC (Homo sapiens, UniProt Q8N5J4 1-248); settings: protein: recombinant; tags: N-terminal GST; dsDNA, one strand shown
T2 sequence: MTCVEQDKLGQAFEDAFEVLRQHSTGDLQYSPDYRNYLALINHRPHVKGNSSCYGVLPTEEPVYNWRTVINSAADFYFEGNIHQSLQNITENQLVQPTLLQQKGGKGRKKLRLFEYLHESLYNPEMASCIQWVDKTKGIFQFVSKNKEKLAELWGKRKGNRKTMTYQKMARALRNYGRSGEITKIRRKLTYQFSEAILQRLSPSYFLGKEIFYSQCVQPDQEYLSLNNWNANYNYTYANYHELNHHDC
Procedure, shortened: as §1

ELF4 = ELF4 (Homo sapiens, UniProt Q99607 1-663); settings: protein: recombinant; tags: N-terminal GST; dsDNA, one strand shown
Procedure, shortened: as §1

ELK4 = biological target: T3, ELK4 (Homo sapiens, UniProt P28324-2 1-405); settings: protein: recombinant; tags: N-terminal GST; dsDNA, one strand shown
T3 sequence: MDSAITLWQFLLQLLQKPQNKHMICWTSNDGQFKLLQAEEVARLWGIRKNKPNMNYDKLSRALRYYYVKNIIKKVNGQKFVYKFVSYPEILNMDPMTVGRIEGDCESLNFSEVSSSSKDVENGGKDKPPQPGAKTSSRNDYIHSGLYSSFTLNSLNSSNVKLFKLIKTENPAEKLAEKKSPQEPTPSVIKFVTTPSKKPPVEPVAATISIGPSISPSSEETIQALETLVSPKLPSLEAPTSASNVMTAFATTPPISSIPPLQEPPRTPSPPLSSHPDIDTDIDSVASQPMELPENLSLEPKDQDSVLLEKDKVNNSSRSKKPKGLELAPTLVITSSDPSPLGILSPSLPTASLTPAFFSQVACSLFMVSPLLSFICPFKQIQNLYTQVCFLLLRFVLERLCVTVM
Procedure, shortened: as §1

ETV2 = biological target: T4, ETV2 (Homo sapiens, UniProt O00321 1-342); settings: protein: recombinant; tags: N-terminal GST; dsDNA, one strand shown
T4 sequence: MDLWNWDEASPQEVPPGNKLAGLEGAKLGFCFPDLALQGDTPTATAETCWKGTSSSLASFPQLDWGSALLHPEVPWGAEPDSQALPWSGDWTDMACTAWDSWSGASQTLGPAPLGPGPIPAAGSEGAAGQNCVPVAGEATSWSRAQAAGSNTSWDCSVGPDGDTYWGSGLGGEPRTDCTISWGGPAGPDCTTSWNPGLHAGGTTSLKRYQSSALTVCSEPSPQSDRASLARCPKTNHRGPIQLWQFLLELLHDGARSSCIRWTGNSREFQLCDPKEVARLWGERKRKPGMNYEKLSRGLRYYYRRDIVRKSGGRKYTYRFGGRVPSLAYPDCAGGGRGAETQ
Procedure, shortened: as §1

ELF3 = biological target: T5, ELF3 (Homo sapiens, UniProt P78545 1-371); settings: protein: recombinant; tags: N-terminal GST; dsDNA, one strand shown
T5 sequence: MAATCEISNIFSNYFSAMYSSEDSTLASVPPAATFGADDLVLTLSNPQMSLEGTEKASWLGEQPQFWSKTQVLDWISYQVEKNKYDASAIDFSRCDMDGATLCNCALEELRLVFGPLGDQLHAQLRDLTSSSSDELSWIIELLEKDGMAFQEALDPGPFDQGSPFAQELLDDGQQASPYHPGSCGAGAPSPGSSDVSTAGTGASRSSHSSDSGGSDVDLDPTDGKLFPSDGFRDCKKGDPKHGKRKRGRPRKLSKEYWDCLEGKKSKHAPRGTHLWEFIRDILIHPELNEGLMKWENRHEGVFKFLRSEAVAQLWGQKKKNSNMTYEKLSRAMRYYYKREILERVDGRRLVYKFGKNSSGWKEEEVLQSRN
Procedure, shortened: as §1

CRX = CRX (Homo sapiens, UniProt O43186 1-299); settings: protein: recombinant; tags: N-terminal GST; dsDNA, one strand shown
Procedure, shortened: as §1

ETV1 = ETV1 (Homo sapiens, UniProt P50549 1-477); settings: protein: recombinant; tags: N-terminal GST; dsDNA, one strand shown
Procedure, shortened: as §1

ERF = biological target: T6, ERF (Homo sapiens, UniProt P50548 1-548); settings: protein: recombinant; tags: N-terminal GST; dsDNA, one strand shown
T6 sequence: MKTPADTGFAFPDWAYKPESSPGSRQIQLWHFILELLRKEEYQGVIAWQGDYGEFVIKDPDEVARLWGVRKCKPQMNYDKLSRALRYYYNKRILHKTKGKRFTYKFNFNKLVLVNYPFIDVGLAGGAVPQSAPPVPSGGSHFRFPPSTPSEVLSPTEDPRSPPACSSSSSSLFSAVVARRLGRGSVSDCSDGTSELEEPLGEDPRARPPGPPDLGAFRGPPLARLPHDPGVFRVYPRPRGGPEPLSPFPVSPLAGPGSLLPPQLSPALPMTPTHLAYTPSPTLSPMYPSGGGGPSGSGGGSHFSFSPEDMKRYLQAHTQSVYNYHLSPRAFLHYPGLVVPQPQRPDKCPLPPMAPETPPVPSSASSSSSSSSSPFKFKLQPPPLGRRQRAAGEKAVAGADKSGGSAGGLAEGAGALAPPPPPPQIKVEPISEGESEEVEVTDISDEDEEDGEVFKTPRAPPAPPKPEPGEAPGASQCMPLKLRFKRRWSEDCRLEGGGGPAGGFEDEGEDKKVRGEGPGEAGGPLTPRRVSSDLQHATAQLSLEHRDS
Procedure, shortened: as §1

ETV3L = biological target: T7, ETV3L (Homo sapiens, UniProt Q6ZN32 1-361); settings: protein: recombinant; tags: N-terminal GST; dsDNA, one strand shown
T7 sequence: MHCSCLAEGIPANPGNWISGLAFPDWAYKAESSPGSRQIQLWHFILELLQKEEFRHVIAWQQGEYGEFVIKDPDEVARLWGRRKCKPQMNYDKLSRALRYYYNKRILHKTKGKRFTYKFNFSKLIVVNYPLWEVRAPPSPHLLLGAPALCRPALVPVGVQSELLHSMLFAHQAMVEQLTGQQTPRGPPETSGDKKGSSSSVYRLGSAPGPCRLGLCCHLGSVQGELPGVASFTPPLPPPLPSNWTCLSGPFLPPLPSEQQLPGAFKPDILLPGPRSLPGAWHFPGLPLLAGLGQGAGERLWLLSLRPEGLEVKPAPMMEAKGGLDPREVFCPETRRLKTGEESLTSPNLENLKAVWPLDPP
Procedure, shortened: as §1

ETS2 = biological target: T8, ETS2 (Homo sapiens, UniProt P15036 1-469); settings: protein: recombinant; tags: N-terminal GST; dsDNA, one strand shown
T8 sequence: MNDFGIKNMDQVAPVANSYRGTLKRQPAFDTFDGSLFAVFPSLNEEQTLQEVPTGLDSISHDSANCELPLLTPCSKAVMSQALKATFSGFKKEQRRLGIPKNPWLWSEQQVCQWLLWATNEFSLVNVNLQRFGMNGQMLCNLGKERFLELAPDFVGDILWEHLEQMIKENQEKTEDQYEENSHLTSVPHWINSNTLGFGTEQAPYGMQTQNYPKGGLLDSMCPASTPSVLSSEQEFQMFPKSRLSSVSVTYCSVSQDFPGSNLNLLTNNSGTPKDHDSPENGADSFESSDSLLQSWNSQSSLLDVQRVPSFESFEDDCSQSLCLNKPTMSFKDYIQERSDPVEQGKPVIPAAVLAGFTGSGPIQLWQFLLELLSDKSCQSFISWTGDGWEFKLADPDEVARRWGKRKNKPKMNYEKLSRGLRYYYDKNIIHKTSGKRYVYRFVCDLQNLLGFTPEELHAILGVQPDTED
Procedure, shortened: as §1

SPDEF = biological target: T9, SPDEF (Homo sapiens, UniProt O95238 1-335); settings: protein: recombinant; tags: N-terminal GST; dsDNA, one strand shown
T9 sequence: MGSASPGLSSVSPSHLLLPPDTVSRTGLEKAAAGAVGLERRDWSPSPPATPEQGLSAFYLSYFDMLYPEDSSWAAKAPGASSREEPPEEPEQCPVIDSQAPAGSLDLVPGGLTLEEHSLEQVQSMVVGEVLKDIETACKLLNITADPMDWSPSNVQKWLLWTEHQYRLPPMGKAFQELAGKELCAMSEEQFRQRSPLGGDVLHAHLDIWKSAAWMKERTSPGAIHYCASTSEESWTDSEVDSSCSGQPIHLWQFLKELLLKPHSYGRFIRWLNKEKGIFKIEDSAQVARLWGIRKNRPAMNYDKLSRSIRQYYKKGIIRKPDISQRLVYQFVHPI
Procedure, shortened: as §1

ETV7 = biological target: T10, ETV7 (Homo sapiens, UniProt Q9Y603 1-341); settings: protein: recombinant; tags: N-terminal GST; dsDNA, one strand shown
T10 sequence: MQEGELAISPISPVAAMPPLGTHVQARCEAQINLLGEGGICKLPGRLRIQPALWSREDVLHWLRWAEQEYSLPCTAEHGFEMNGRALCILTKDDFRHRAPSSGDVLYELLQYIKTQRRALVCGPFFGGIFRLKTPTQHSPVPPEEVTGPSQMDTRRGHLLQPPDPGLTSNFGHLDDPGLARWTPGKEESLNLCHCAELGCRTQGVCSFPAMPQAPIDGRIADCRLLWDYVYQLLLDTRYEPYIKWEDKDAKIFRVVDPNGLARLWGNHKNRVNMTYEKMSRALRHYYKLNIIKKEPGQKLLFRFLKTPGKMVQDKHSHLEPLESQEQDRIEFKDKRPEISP
Procedure, shortened: as §1

ELF5 = biological target: T11, ELF5 (Homo sapiens, UniProt Q9UKW6-2 1-255); settings: protein: recombinant; tags: N-terminal GST; dsDNA, one strand shown
T11 sequence: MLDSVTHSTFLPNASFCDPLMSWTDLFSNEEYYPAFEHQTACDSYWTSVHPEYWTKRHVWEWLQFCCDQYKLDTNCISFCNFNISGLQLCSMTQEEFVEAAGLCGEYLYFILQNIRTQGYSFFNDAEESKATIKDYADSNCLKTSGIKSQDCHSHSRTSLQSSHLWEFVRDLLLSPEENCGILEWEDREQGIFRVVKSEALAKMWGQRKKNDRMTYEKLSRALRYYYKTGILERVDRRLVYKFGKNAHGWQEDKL
Procedure, shortened: as §1

ETV3 = biological target: T12, ETV3 (Homo sapiens, UniProt P41162-2 1-143); settings: protein: recombinant; tags: N-terminal GST; dsDNA, one strand shown
T12 sequence: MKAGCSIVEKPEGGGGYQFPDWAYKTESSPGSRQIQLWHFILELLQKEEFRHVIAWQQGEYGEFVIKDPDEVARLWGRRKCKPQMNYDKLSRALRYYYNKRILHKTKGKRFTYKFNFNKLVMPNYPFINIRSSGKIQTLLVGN
Procedure, shortened: as §1

ETV6 = ETV6 (Homo sapiens, UniProt P41212 1-452); settings: protein: recombinant; tags: N-terminal GST; dsDNA, one strand shown
Procedure, shortened: as §1

Chain of ETV5 (P41161 whole entry): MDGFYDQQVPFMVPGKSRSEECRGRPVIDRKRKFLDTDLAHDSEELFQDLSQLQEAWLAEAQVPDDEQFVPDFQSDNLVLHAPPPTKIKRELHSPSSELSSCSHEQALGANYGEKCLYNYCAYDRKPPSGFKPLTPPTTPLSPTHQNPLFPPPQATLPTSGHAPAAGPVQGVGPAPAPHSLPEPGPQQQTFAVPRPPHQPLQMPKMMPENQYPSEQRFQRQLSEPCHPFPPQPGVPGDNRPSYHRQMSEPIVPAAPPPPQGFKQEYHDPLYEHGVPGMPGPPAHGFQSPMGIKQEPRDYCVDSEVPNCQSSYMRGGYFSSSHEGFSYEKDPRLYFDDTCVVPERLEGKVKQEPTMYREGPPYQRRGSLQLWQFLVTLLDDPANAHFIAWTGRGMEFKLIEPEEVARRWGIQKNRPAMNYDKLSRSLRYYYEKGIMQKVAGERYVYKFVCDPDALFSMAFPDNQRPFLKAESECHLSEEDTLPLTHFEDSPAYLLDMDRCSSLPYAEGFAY
Chain of ETV1 (P50549 whole entry): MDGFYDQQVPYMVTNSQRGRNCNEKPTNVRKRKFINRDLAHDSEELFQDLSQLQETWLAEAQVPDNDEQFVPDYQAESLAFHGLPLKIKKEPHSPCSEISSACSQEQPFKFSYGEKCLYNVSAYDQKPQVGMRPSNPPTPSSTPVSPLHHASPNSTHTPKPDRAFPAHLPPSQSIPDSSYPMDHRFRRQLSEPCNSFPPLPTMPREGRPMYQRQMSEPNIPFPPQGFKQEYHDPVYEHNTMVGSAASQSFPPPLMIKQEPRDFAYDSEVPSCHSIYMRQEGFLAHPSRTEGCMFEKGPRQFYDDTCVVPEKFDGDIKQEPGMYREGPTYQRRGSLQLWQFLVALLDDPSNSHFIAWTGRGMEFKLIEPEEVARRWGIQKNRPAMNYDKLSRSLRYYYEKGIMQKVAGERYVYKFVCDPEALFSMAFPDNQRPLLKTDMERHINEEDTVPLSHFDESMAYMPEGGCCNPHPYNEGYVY
Chain of ETV6 (P41212 whole entry): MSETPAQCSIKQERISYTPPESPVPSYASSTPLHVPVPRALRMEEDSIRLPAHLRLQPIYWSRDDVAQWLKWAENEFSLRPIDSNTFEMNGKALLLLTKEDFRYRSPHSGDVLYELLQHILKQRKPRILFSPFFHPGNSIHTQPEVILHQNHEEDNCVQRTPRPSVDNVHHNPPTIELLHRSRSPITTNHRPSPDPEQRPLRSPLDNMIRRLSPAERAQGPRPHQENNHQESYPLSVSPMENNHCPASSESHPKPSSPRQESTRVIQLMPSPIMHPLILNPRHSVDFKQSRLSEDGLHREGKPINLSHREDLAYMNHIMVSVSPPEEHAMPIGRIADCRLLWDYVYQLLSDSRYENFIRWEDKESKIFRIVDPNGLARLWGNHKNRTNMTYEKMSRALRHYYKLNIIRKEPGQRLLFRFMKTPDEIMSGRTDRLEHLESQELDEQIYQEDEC
Chain of HSF1 (Q00613 whole entry): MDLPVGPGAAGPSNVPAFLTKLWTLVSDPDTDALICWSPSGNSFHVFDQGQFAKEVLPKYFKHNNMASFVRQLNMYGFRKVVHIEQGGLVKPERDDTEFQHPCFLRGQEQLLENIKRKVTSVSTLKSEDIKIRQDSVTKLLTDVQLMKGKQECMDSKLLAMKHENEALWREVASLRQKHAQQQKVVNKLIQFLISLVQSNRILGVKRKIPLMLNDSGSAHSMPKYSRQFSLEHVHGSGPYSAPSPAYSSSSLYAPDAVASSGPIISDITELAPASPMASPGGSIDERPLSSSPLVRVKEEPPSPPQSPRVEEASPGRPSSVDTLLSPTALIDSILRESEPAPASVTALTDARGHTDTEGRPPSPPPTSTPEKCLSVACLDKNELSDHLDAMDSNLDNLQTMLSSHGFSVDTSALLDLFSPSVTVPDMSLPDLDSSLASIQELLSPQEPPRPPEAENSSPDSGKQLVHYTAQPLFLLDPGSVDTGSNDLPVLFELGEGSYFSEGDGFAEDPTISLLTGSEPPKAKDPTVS
Chain of CRX (O43186 whole entry): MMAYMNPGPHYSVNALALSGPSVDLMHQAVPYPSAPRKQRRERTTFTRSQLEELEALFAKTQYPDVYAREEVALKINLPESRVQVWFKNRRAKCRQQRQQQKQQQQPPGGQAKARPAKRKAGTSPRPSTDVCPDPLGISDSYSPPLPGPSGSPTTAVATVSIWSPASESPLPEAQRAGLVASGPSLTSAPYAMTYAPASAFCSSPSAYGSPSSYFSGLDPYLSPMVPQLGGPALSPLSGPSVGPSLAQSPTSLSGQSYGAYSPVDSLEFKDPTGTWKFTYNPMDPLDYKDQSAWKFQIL
Chain of ELF4 (Q99607 whole entry): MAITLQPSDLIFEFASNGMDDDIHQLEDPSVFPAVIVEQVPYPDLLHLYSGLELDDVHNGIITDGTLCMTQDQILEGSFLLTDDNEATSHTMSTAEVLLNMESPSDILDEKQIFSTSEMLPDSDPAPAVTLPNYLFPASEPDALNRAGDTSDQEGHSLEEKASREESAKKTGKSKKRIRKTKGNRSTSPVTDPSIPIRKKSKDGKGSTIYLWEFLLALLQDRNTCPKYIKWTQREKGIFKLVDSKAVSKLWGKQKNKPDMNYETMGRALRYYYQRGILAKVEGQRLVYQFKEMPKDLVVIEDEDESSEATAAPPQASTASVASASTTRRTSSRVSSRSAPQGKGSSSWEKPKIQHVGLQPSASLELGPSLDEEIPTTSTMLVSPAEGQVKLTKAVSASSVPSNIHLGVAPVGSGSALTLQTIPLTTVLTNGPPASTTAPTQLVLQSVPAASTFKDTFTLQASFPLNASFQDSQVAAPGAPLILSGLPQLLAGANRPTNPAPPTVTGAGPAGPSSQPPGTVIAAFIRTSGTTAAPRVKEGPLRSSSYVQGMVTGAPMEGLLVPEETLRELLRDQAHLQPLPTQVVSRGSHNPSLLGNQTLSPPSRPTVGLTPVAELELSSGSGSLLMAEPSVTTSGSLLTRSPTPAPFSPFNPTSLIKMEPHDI

Sequence: TAGCAC
- binding signal (FEV): 1.22 fold enrichment (6-mer frequency, TF over GST control)
- binding signal (ETV5): 1.14 fold enrichment (6-mer frequency, TF over GST control)
- binding signal (HSF1): 1.24 fold enrichment (6-mer frequency, TF over GST control)
- binding signal (SPIC): 1.04 fold enrichment (6-mer frequency, TF over GST control)
- binding signal (ELF4): 1.18 fold enrichment (6-mer frequency, TF over GST control)
- binding signal (ELK4): 1.11 fold enrichment (6-mer frequency, TF over GST control)
- binding signal (ETV2): 1.25 fold enrichment (6-mer frequency, TF over GST control)
- binding signal (ELF3): 1.15 fold enrichment (6-mer frequency, TF over GST control)
- binding signal (CRX): 1.22 fold enrichment (6-mer frequency, TF over GST control)
- binding signal (ETV1): 1.19 fold enrichment (6-mer frequency, TF over GST control)
- binding signal (ERF): 1.33 fold enrichment (6-mer frequency, TF over GST control)
- binding signal (ETV3L): 1.21 fold enrichment (6-mer frequency, TF over GST control)
- binding signal (ETS2): 1.15 fold enrichment (6-mer frequency, TF over GST control)
- binding signal (SPDEF): 1.14 fold enrichment (6-mer frequency, TF over GST control)
- binding signal (ETV7): 1.08 fold enrichment (6-mer frequency, TF over GST control)
- binding signal (ELF5): 1.09 fold enrichment (6-mer frequency, TF over GST control)
- binding signal (ETV3): 1.1 fold enrichment (6-mer frequency, TF over GST control)
- binding signal (ETV6): 1.02 fold enrichment (6-mer frequency, TF over GST control)
